{"source": "ChEMBL document CHEMBL1157539", "about": "“Thousands of chemical starting points for antimalarial lead identification” (Nature, 2010)", "data": [{"tested_on": "Plasmodium falciparum", "test": "GSK_TCMDC: Inhibition of Plasmodium falciparum 3D7 in whole red blood cells, using parasite LDH activity as an index of growth. Test compounds present at 2uM", "format": "functional", "units": {"Inhibition": "%"}, "values": [{"smiles": "Fc1ccc(-c2cc3ncnc(N4CCN(CCN5CCCC5)CC4)c3s2)cc1", "Inhibition": 98}, {"smiles": "Cc1ccccc1C1CCN(C2CCC(NC(=O)/C=C/c3c(F)ccc(F)c3F)CC2)CC1", "note": "(stereo unspecified)", "Inhibition": 82}, {"smiles": "COc1ccc2nccc([C@@H](O)CN3CCC(NCc4cc5c(Cl)cc(Cl)cc5[nH]4)CC3)c2c1.O=C(O)C(=O)O", "Inhibition": 100}, {"smiles": "COc1cc2nc(NCCCN3CCCCC3)nc(NCc3ccccc3)c2cc1OC", "Inhibition": 100}, {"smiles": "Cc1onc(-c2ccccc2)c1C(=O)Nc1nc(-c2ccccn2)nc2ccsc12", "Inhibition": 97}, {"smiles": "O=C(C=Cc1ccc(Cl)c(Cl)c1)NCCCCCN1CCC(CCCNC(=O)/C=C/c2ccccc2)CC1", "Inhibition": 96}, {"smiles": "Cc1cccc(CNc2nc(C)cc(NCCC(=O)Nc3ccccc3)n2)c1.O=C(O)C(F)(F)F", "Inhibition": 100}, {"smiles": "Cc1cc(N[C@@H](Cc2ccccc2)C(=O)NCCc2ccccc2)nc(NCC2CCCCC2)n1.O=C(O)C(F)(F)F", "Inhibition": 100}, {"smiles": "COCCNCc1ncsc1-c1ccc2c(Nc3cc(O)c(Cl)cc3F)ccnc2c1", "Inhibition": 100}, {"smiles": "CS(=O)(=O)c1ccc(CNCc2ccc(-c3cccc(-c4nc5cc(F)ccc5[nH]4)c3)cc2)cc1.O=C(O)C(F)(F)F", "Inhibition": 100}, {"smiles": "CN(C)C(=S)N/N=C1/C(=O)Nc2ccc(OC(F)(F)F)cc21", "Inhibition": 93}, {"smiles": "CC1C(c2cccc(Cl)c2)OCC(C)(C)N1C(=O)CCN1CCCCC1.Cl", "note": "(stereo unspecified)", "Inhibition": 88}, {"smiles": "O=C(Nc1cccc(-c2ccc(-c3nc4cc(F)ccc4[nH]3)cc2)c1)c1cccnc1", "Inhibition": 100}, {"smiles": "COc1cccc(C(=O)Nc2ccc(Nc3nc(C)cc(N4CCCCC4)n3)cc2)c1OC", "Inhibition": 92}, {"smiles": "Br.CC1(C)N=C(N)N=C(N)N1OCCc1ccc2ccccc2c1", "Inhibition": 96}, {"smiles": "COCCn1ccc2c3c(N)nc(N)nc3ccc21", "Inhibition": 93}, {"smiles": "Cn1nc(-c2ccc(NC(=O)Nc3cc(C(F)(F)F)ccc3F)c(F)c2)c2cnc(NCCCn3ccnc3)nc21.O=C(O)C(F)(F)F", "Inhibition": 100}, {"smiles": "Clc1ncnc2scc(-c3ccc(Br)cc3)c12", "Inhibition": 95}, {"smiles": "COc1cc(NC(=O)C(c2ccc(Cl)cc2)C(C)C)cc(OC)c1", "note": "(stereo unspecified)", "Inhibition": 99}, {"smiles": "Cl.N#Cc1ccc(C2CCN(CC[C@H](N)Cc3ccc(Cl)s3)CC2)cc1", "Inhibition": 92}, {"smiles": "CC1(C)N=C(N)N=C(N)N1c1cc(Cl)c(Cl)cc1Cl.Cl", "Inhibition": 95}, {"smiles": "Cc1ccc(NC(=O)c2cccc(CN3CCCN(CC4CCCCC4)CC3)c2)cc1F.O=C(O)C(F)(F)F", "Inhibition": 85}, {"smiles": "COc1cc(C(=O)N2COCC(CCCN3CCC(N4CCCC4)CC3)(c3ccc(Cl)c(Cl)c3)C2)cc(OC)c1OC", "note": "(stereo unspecified)", "Inhibition": 95}, {"smiles": "CC(=O)Nc1cccc(C(=O)Nc2cccc(-c3ccc(-c4nc5cc(F)ccc5[nH]4)cc3)c2)c1", "Inhibition": 95}, {"smiles": "Cl.O=c1cc(NCCCNCc2scc3c(Cl)cc(C(F)(F)F)nc23)[nH]c2ccccc12", "Inhibition": 99}, {"smiles": "O=C(C=Cc1cn(-c2ccccc2)nc1-c1cccs1)N1CCN(c2ccncc2)CC1", "Inhibition": 100}]}, {"tested_on": "Plasmodium falciparum", "test": "GSK_TCMDC: Inhibition of Plasmodium falciparum Dd2 in whole red blood cells, using parasite LDH activity as an index of growth. Test compounds present at 2uM", "format": "functional", "units": {"Inhibition": "%"}, "values": [{"smiles": "CC(C)c1ccc(NC(=O)Nc2ccc(CCNCCCc3ccccc3)cc2)cc1", "Inhibition": 56}, {"smiles": "COc1ccc(C(=O)CC(=O)c2ccc(OC)cc2OC)c(OC)c1", "Inhibition": 0}, {"smiles": "CC(C)(C)c1ccc(CNCCOc2ccc(Nc3nnc(-c4ccc(-c5ncc[nH]5)cc4)o3)c3ccccc23)cc1.O=C(O)C(F)(F)F", "Inhibition": 88}, {"smiles": "CCCCCCCN1CC[C@@H](CCCc2ccnc3ccc(OCCCCN/C(N)=N/O)cc23)[C@@H](CC)C1.O=C(O)C(=O)O", "Inhibition": 39}, {"smiles": "O=C(NC1CCC1)C1CCN(C(c2ccc(Cl)cc2)c2ccc(Cl)cc2)CC1", "Inhibition": 70}, {"smiles": "COc1ccccc1-c1csc(C(=O)NC2CCCCN(Cc3ccc(C(C)(C)C)cc3)C2)c1.O=C(O)C(F)(F)F", "note": "(stereo unspecified)", "Inhibition": 8}, {"smiles": "O=C(NC1CCCCN(Cc2ccc3c(c2)OCCO3)C1)c1cc(-c2ccccc2F)cs1.O=C(O)C(F)(F)F", "note": "(stereo unspecified)", "Inhibition": 19}, {"smiles": "CCCCCCn1c(Sc2ccc(C#N)c([N+](=O)[O-])c2)nnc1-c1cccc(Cl)c1", "Inhibition": 90}, {"smiles": "CCN(CC)CCN(Cc1ccc(-c2ccc(C(F)(F)F)cc2)cc1)C(=O)c1ccc(-c2ccc(NC(=O)OC)cc2C)cc1", "Inhibition": 42}, {"smiles": "CCCc1cc(Cc2cnc(N)nc2N)ccc1OCCCCCC(=O)O.Cl", "Inhibition": 0}, {"smiles": "COc1ccccc1C1CCN(C2CCC(NC(=O)c3cc4ccccc4[nH]3)CC2)CC1", "note": "(stereo unspecified)", "Inhibition": 7}, {"smiles": "CCOc1cc2c(cc1OCC)C(c1cc(OC)c(O)cc1Cl)NCC2", "note": "(stereo unspecified)", "Inhibition": 97}, {"smiles": "CC(Oc1cccc(Cl)c1)C(=O)N1CCc2ccccc21", "note": "(stereo unspecified)", "Inhibition": 77}, {"smiles": "COc1ccccc1C1CCN(C2CCC(NC(=O)/C=C/c3ccc(OC(F)(F)F)cc3)CC2)CC1", "note": "(stereo unspecified)", "Inhibition": 11}, {"smiles": "Fc1ccc(-c2cc3ncnc(N4CCN(CCN5CCCC5)CC4)c3s2)cc1", "Inhibition": 40}, {"smiles": "Cc1ccccc1C1CCN(C2CCC(NC(=O)/C=C/c3c(F)ccc(F)c3F)CC2)CC1", "note": "(stereo unspecified)", "Inhibition": 33}, {"smiles": "COc1ccc2nccc([C@@H](O)CN3CCC(NCc4cc5c(Cl)cc(Cl)cc5[nH]4)CC3)c2c1.O=C(O)C(=O)O", "Inhibition": 86}, {"smiles": "COc1cc2nc(NCCCN3CCCCC3)nc(NCc3ccccc3)c2cc1OC", "Inhibition": 3}, {"smiles": "Cc1onc(-c2ccccc2)c1C(=O)Nc1nc(-c2ccccn2)nc2ccsc12", "Inhibition": 78}, {"smiles": "O=C(C=Cc1ccc(Cl)c(Cl)c1)NCCCCCN1CCC(CCCNC(=O)/C=C/c2ccccc2)CC1", "Inhibition": 33}, {"smiles": "Cc1cccc(CNc2nc(C)cc(NCCC(=O)Nc3ccccc3)n2)c1.O=C(O)C(F)(F)F", "Inhibition": 54}, {"smiles": "Cc1cc(N[C@@H](Cc2ccccc2)C(=O)NCCc2ccccc2)nc(NCC2CCCCC2)n1.O=C(O)C(F)(F)F", "Inhibition": 95}, {"smiles": "COCCNCc1ncsc1-c1ccc2c(Nc3cc(O)c(Cl)cc3F)ccnc2c1", "Inhibition": 92}, {"smiles": "CS(=O)(=O)c1ccc(CNCc2ccc(-c3cccc(-c4nc5cc(F)ccc5[nH]4)c3)cc2)cc1.O=C(O)C(F)(F)F", "Inhibition": 74}, {"smiles": "CN(C)C(=S)N/N=C1/C(=O)Nc2ccc(OC(F)(F)F)cc21", "Inhibition": 52}, {"smiles": "CC1C(c2cccc(Cl)c2)OCC(C)(C)N1C(=O)CCN1CCCCC1.Cl", "note": "(stereo unspecified)", "Inhibition": 5}, {"smiles": "O=C(Nc1cccc(-c2ccc(-c3nc4cc(F)ccc4[nH]3)cc2)c1)c1cccnc1", "Inhibition": 92}, {"smiles": "COc1cccc(C(=O)Nc2ccc(Nc3nc(C)cc(N4CCCCC4)n3)cc2)c1OC", "Inhibition": 27}, {"smiles": "Br.CC1(C)N=C(N)N=C(N)N1OCCc1ccc2ccccc2c1", "Inhibition": 95}, {"smiles": "COCCn1ccc2c3c(N)nc(N)nc3ccc21", "Inhibition": 29}, {"smiles": "Cn1nc(-c2ccc(NC(=O)Nc3cc(C(F)(F)F)ccc3F)c(F)c2)c2cnc(NCCCn3ccnc3)nc21.O=C(O)C(F)(F)F", "Inhibition": 97}, {"smiles": "Clc1ncnc2scc(-c3ccc(Br)cc3)c12", "Inhibition": 96}, {"smiles": "COc1cc(NC(=O)C(c2ccc(Cl)cc2)C(C)C)cc(OC)c1", "note": "(stereo unspecified)", "Inhibition": 98}, {"smiles": "Cl.N#Cc1ccc(C2CCN(CC[C@H](N)Cc3ccc(Cl)s3)CC2)cc1", "Inhibition": 30}, {"smiles": "CC1(C)N=C(N)N=C(N)N1c1cc(Cl)c(Cl)cc1Cl.Cl", "Inhibition": 0}, {"smiles": "Cc1ccc(NC(=O)c2cccc(CN3CCCN(CC4CCCCC4)CC3)c2)cc1F.O=C(O)C(F)(F)F", "Inhibition": 42}, {"smiles": "COc1cc(C(=O)N2COCC(CCCN3CCC(N4CCCC4)CC3)(c3ccc(Cl)c(Cl)c3)C2)cc(OC)c1OC", "note": "(stereo unspecified)", "Inhibition": 70}, {"smiles": "CC(=O)Nc1cccc(C(=O)Nc2cccc(-c3ccc(-c4nc5cc(F)ccc5[nH]4)cc3)c2)c1", "Inhibition": 9}, {"smiles": "Cl.O=c1cc(NCCCNCc2scc3c(Cl)cc(C(F)(F)F)nc23)[nH]c2ccccc12", "Inhibition": 21}, {"smiles": "O=C(C=Cc1cn(-c2ccccc2)nc1-c1cccs1)N1CCN(c2ccncc2)CC1", "Inhibition": 61}]}]}
